PolyA inh: yeast polyadenylation inhibition; AID 1875; S. cerevisiae SKY197-pL101 polyadenylation reporter, beta-gal luminescence; efflux-impaired pdr1/pdr3 knockout yeast; score 100 = 6 SD above DMSO; 0.02% of 300,000 active; activity score, % at 12 µM;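 active means lowest replicate activity score at least 50, where 100 means six control SD above control mean; inconclusive means lowest score under 50 but half or more replicates reach 50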;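 further: yeast exposed to compound for 9 h at 30 °C; higher score means more reporter readthrough which indicates perturbed polyadenylation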
EBNA-1 inhibitor: blocks EBNA-1 binding to DNA; 0.34% of 300,000 active; EBNA-1 DNA binding, fluorescence polarization; inhibition, % at 14.8 µM; in the data active means inhibition above about 28%
NALP3 yeast inh: inhibitors of NALP3 inflammasome in yeast. inhibition, % at 10 µM. AID 2825. Yeast reconstituted NLRP3/ASC/caspase-1, beta-gal luminescence, 24 h. 0.39% of 330,000 active;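 active means inhibition of 50% or more; inactive means inhibition below 50%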
ZTA counter: blocks Epstein-Barr virus ZTA, an EBNA-1 counter-screen. P03206. ZTA-DNA binding, fluorescence polarization. inhibition, % at 11 µM. 0.15% of 320,000 active; in the data active means inhibition above about 33%
Target sequence (P03206 whole entry, looked up): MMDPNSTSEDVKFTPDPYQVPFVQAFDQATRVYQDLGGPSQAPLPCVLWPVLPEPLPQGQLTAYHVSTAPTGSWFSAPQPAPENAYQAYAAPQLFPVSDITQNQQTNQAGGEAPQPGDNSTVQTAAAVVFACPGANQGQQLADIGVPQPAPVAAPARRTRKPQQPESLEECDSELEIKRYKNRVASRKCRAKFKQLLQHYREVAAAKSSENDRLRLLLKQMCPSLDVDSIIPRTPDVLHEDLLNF
dFosB activator: activators of mouse delta FosB homodimer | P13346 | purified delta FosB, TAMRA-CDK5 oligo fluorescence polarization; percent of positive-control signal above neutral wells | activation, % at 25 µM | 0.99% of 340,000 active | AID 493131;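 active means mean activation above about 17%, with every replicate also reaching it, limit read from the data, passing the limit was not always enough; inconclusive means only one of the two conditions met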
Target sequence (P13346 whole entry, looked up): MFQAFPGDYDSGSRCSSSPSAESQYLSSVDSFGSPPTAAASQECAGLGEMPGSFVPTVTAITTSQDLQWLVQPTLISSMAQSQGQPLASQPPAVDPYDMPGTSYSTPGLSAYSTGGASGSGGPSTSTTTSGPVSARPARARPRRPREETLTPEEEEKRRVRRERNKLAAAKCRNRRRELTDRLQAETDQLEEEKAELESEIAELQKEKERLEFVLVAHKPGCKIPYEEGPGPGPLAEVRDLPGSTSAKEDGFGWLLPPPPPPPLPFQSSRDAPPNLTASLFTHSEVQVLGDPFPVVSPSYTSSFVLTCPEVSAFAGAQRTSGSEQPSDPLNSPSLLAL
NALP1 inh: NALP1 inhibition. inhibition, % at 10 µM. AID 2071. S. cerevisiae NALP1/ASC/caspase-1 growth, X-gal OD620, 72 h. 0.61% of 280,000 active; in the data active means inhibition mostly above about 24%, no sharp cut-off; inactive means mostly below about 32%
Zta DNA confirm: EBV ZTA DNA binding inhibition, confirmation | shares compounds with ZTA counter | Zta-ZRE DNA binding, fluorescence polarization | inhibition, % at 11.1 µM | 30% of 320 active | AID 2361;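 active means mean inhibition across triplicate runs above the hit threshold derived for the original primary screen, cut at about 33% in these data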
EBNA1 counter: blocks EBNA-1 DNA binding in ZTA counter-screen. shares compounds with ZTA counter. 320 tested, under 10 active. fluorescence polarization. inhibition, % at 14.8 µM; call rule not given here
Numbers stand for hits; i = inactive; ? = inconclusive; nt = no result given. Rows were chosen to be rich in hits. Some 2.2% of all compounds tested hit in one or more screens of this group.

SMILES | PolyA inh | EBNA-1 inhibitor | NALP3 yeast inh | ZTA counter | dFosB activator | NALP1 inh | Zta DNA confirm | EBNA1 counter
O=Nc1c2cc(-c3ccccc3)[nH]nc-2c2ccccc12 | i | nt | nt | nt | i | i | nt | nt
Cc1cccc(NC(=O)CCNS(=O)(=O)c2ccc3[nH]c(=O)oc3c2)c1 | i | i | i | 198 | i | i | i | i
CCCC(C)NC(=O)CN(Cc1ccco1)S(=O)(=O)c1ccccc1 (configuration not stated) | nt | nt | i | i | i | nt | nt | nt
COc1ccc(C(=O)N(C)c2c(C)n(C)n(-c3ccccc3)c2=O)cc1OC | i | i | i | 82 | i | i | i | i
O=C1/C(=C/c2ccc(O)cc2)SC(=S)N1Cc1cccnc1 | i | i | i | 77 | i | i | i | i
COc1ccc(C(=O)OCC(=O)NC2CCCC2)c(OC)c1 | i | i | i | i | i | i | nt | nt
CC1(C)Cc2nc3scc(NC(=O)c4ccccc4)c3cc2CO1 | i | i | i | i | nt | i | nt | nt
COc1cc(OC)cc(-c2c(C#Cc3ccsc3)c3cc(-c4ccc(C(N)=O)cc4)ccc3n2C)c1 | nt | nt | i | 40 | i | nt | i | i
COc1ccc(C(C[N+](=O)[O-])c2c(C)cc3ccccn23)c(OC)c1 (configuration not stated) | i | i | i | i | i | i | nt | nt
Cc1ccc(NC(=O)CCc2nnc(SCC(=O)Nc3ccccc3C)n2C)cc1Cl | i | i | i | 69 | i | i | i | i
Cc1c(C)n(Cc2ccccc2)c2ncnc(NN)c12 | i | i | i | 39 | i | i | i | i
O=C(CSc1ccc(-c2cccnc2)nn1)Nc1ccccc1C(F)(F)F | i | i | i | i | i | i | nt | nt
Cc1nc(SCc2nc3ccc([N+](=O)[O-])cc3[nH]2)c2oc3ccccc3c2n1 | nt | nt | i | nt | i | nt | nt | nt
CCCOc1ccc(C(=O)N/N=C/c2c[nH]c3ccc(Br)cc23)cc1 | i | i | i | i | i | i | nt | nt
C#CCOCCOCCOCCNc1nc(N2CCN(C(=O)CCCCCCCCCCNC(=O)[C@H](CCCCN)n3cc(CCCC(=O)O)nn3)CC2)nc(N2CCN(C(=O)CCCCCCCCCCNC(=O)[C@H](CCCN=C(N)N)n3cc(C[C@@H](C)CC)nn3)CC2)n1 | i | i | i | 48 | i | nt | i | i
C#CCOCCOCCOCCNc1nc(N2CCN(C(=O)CCCCCCCCCCNC(=O)[C@@H](CCSC)n3cc(CCO)nn3)CC2)nc(N2CCN(C(=O)CCCCCCCCCCNC(=O)[C@H]([C@@H](C)CC)n3cc(CCCCN=C(N)N)nn3)CC2)n1 | nt | i | i | 121 | i | nt | 59 | i
Cc1ccc(NC(=O)CSCC#N)cc1 | i | i | i | 34 | i | i | i | i
CCOC(=O)C1CCCCN1Cc1ccc(OC)c(OC)c1 (configuration not stated) | i | i | i | 34 | i | i | i | i
COc1ccc(Cl)cc1C(=O)Nc1cccc(-c2ccc3nncn3n2)c1 | i | i | i | 92 | i | i | 118 | i
C#CCOCCOCCOCCNc1nc(N2CCN(C(=O)C([C@@H](C)CC)n3cc(C(N)CC(C)C)nn3)CC2)nc(N2CCN(C(=O)[C@H](CCC(=O)O)n3cc(C(N)[C@H](C)CC)nn3)CC2)n1 (some centres not stated) | i | i | i | 58 | i | i | i | i
Cc1cc(Br)ccc1NC(=O)CN(C)C(=O)CSCc1ccccc1 | i | i | i | i | i | nt | nt | nt
Cc1ccc(N(Cc2ccccc2)C(=O)Cc2ccc(S(=O)(=O)N3CCOCC3)s2)cc1 | nt | nt | i | nt | i | nt | nt | nt
CC(=O)O/C(=C\c1cn(C(C)=O)c2ccccc12)C(=O)O | i | i | i | 158 | i | nt | i | i
O=C(OCc1ccccc1)N(CCCCN(CCCNCc1ccccc1)C(=O)OCc1ccccc1)CCCNCc1ccccc1 | nt | nt | nt | nt | i | nt | nt | nt
O=C(COC(=O)c1ccc(Cl)c([N+](=O)[O-])c1)NC1CCCC1 | i | i | i | i | i | i | nt | nt
SMILES | PolyA inh | EBNA-1 inhibitor | NALP3 yeast inh | ZTA counter | dFosB activator | NALP1 inh | Zta DNA confirm | EBNA1 counter
O=C(Nc1ccc(N2CCCC2)cc1)C(Cl)c1ccccc1 (configuration not stated) | i | i | i | 49 | i | i | 70 | 36
O=C(NC(=S)Nc1ccc(N2CCOCC2)cc1)c1cccc(Cl)c1Cl | i | nt | i | nt | i | i | nt | nt
C/C(=N\NC(=S)NCCc1ccccc1)c1ccc(C#N)cc1 | i | i | i | 38 | i | i | i | i
Cc1ccc(C(=O)OCC(=O)Nc2cccc(S(=O)(=O)NC3=NCCCCC3)c2)c(C)c1 | i | i | i | i | i | i | nt | nt
O=c1[nH]c(/C=C\c2cccc(Cl)c2)nc(O)c1[N+](=O)[O-] | i | i | i | 40 | i | i | 38 | i
CC(C)N1CCN(Cc2cccn2-c2nccs2)CC1CCO (configuration not stated) | i | i | i | i | i | i | nt | nt
C#CCOCCOCCOCCNc1nc(N2CCN(C(=O)CCCCCCCCCCNC(=O)[C@H](CCCCN)n3cc(C)nn3)CC2)nc(N2CCN(C(=O)CCCCCCCCCCNC(=O)[C@@H]([C@H](C)CC)n3cc(CCCCCN)nn3)CC2)n1 | nt | i | i | 70 | i | nt | 44 | i
CCc1nnc(NS(=O)(=O)c2ccc(NC(=S)NC(=O)/C=C/c3ccccc3)cc2)s1 | i | i | i | 37 | i | i | i | i
Cc1noc(C)c1NC(=O)N(C)C[C@H]1Oc2ccc(NC(=O)Cn3cnnn3)cc2C(=O)N([C@H](C)CO)C[C@@H]1C | nt | nt | i | nt | i | nt | nt | nt
Cc1ccc(NC(=O)c2noc3c2CCc2ccccc2-3)cc1 | i | i | i | i | i | i | nt | nt
CC(C)Oc1ccc(CCNC(=O)CC2C(=O)NCCN2C)cc1 (configuration not stated) | i | i | i | 52 | i | nt | i | i
COc1ccc(C2=NN(C(C#N)c3ccc(OC)cc3)C(c3ccccc3)C2)cc1 (configuration not stated) | i | i | nt | 35 | i | i | i | i
COc1ccc(C(=O)COC(=O)Cn2c(C)csc2=O)c(OC)c1 | i | i | i | i | i | nt | nt | nt
C#CCOCCOCCOCCNc1nc(N2CCN(C(=O)CCCCCCCCCCNC(=O)[C@@H](CCSC)n3cc(CCO)nn3)CC2)nc(N2CCN(C(=O)CCCCCCCCCCNC(=O)[C@H]([C@@H](C)CC)n3cc(CCCCCN)nn3)CC2)n1 | nt | i | i | 70 | nt | nt | 43 | i
COc1cc(/C=C/c2[nH]c(=O)[nH]c(=O)c2[N+](=O)[O-])cc([N+](=O)[O-])c1O | i | i | i | 36 | i | i | 55 | i
c1cc2c3c(cccc3c1)C(N1CCOCC1)=N2 | i | i | i | i | i | i | nt | nt
O=C(O)c1ccc(N/N=C/C2=C(N3CCOCC3)C(=C\c3ccccc3)/CC2)cc1 | i | i | i | 69 | i | i | i | i
CCOC(=O)NN1C(=O)c2ccccc2NC1c1ccc(N(C)C)cc1 (configuration not stated) | ? | i | i | 33 | i | i | i | i
Oc1ccc(N=Cc2ccc(-c3cccs3)s2)cc1 | i | i | i | 46 | i | i | 47 | i
C#CCOCCOCCOCCNc1nc(N2CCN(C(=O)CCCCCCCCCCNC(=O)[C@H](CCCCN)n3cc(CCO)nn3)CC2)nc(N2CCN(C(=O)CCCCCCCCCCNC(=O)[C@H](CCCN=C(N)N)n3cc(C[C@@H](C)CC)nn3)CC2)n1 | nt | i | i | 36 | i | nt | 65 | i
O=C(Nc1cc(Cl)ccc1N1CCOCC1)c1ccc(=O)[nH]c1 | nt | nt | i | nt | i | nt | nt | nt
C=CCn1c(NS(=O)(=O)c2ccccc2)c(S(=O)(=O)c2ccc(C)cc2)c2nc3ccccc3nc21 | i | i | nt | 56 | i | i | i | i
COc1ccc(Cn2c(N)c(S(=O)(=O)c3cccs3)c3nc4ccccc4nc32)cc1 | nt | i | i | 35 | i | i | i | i
CCCCn1c(N)c(N(CC(C)C)C(=O)CC2OC(=O)c3ccccc32)c(=O)[nH]c1=O (configuration not stated) | i | i | i | i | i | nt | nt | nt
CN(C)CCOc1ccccc1-c1ccccc1 | i | i | i | 37 | i | i | i | i

Compound activity: PubChem BioAssay, several laboratories
